Measured values from PubChem BioAssay (NCI).
“And” between values parts separate entries of the source, which are not always exact repeats. Equal values may be shown once. About 83,000 compounds went through this panel and 20% of them were active in at least one assay; those are over-represented in the sample as a whole.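 Interpretation: 100, growth as untreated; towards 0, rising growth inhibition; 0, no net growth; 0 to -100, cell death. Compounds scoring below 10 were considered active.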 The source made the active and inactive calls.

Legend:
Test in all cases: NCI-60 one-dose screen, 48 h (100 = growth as untreated, 0 = no growth, -100 = all killed)
[1] = tested on: HCT-15 colon; conditions: 10 µM
[2] = tested on: HT29 colon; conditions: 10 µM
[3] = tested on: SNB-19 CNS; conditions: 10 µM
[4] = tested on: U251 CNS; conditions: 10 µM
[5] = tested on: PC-3 prostate; conditions: 10 µM
[6] = tested on: SK-MEL-5 melanoma; conditions: 10 µM
[7] = tested on: UACC-62 melanoma
[8] = tested on: LOX IMVI melanoma; conditions: 10 µM
[9] = tested on: SK-MEL-28 melanoma; conditions: 10 µM
[10] = tested on: SNB-75 CNS; conditions: 10 µM

Measured: growth

C#C[C@H]1CCCCCC1O (stereo partly drawn)
inactive: [1] 114% | [2] 107% | [3] 106% | [4] 99.7% | [5] 90.1% | [6] 98.1% | [7]; 10 µM unless noted 100% | [8] 97% | [9] 122%

O=C(CC(=O)c1ccccc1O)c1ccccc1
inactive: [1] 74.4% | [2] 87.8% | [3] 86.9% | [4] 63.3% | [5] 92.6% | [6] 77.6% | [7]; 10 µM unless noted 91% | [8] 76.9% | [9] 99.3%

O=C1OC[C@H]2[C@H](c3ccc(O)c(O)c3)c3cc(O)c(O)cc3C[C@H]12
inactive: [1] 116% | [2] 115% | [3] 120% | [4] 116% | [5] 46.7% | [6] 102% | [7]; 10 µM unless noted 111% | [9] 117%

OCC(O)C(O)C(O)C(O)/C=N/O (stereo not drawn)
inactive: [1] 105% | [2] 103% | [3] 98.3% | [5] 73.2% | [6] 101% | [7]; 10 µM unless noted 93.3% | [8] 98.3% | [9] 114%

N#CCc1ccc([N+](=O)[O-])cc1
inactive: [1] 105% | [2] 104% | [3] 96.6% | [5] 95.8% | [6] 101% | [7]; 10 µM unless noted 92.8% | [8] 100% | [9] 106%

O=S(=O)(Cc1ccccc1)c1ccccc1
inactive: [1] 102% | [2] 107% | [3] 107% | [5] 102% | [6] 104% | [7]; 10 µM unless noted 111% | [8] 107% | [9] 98.5%

CCN1C(=O)/C(=C/C=C/N(C)c2ccccc2)SC1=S
inactive: [1] 81.5% | [2] 90.4% | [3] 94.1% | [4] 85.5% | [5] 85.1% | [6] 87.5% | [7]; 10 µM unless noted 91.3% | [8] 91.5% | [9] 94.6%

Cc1cc(C)cc(NCCC#N)c1
inactive: [1] 106% | [2] 105% | [3] 96.5% | [4] 105% | [6] 107% | [7]; 10 µM unless noted 105% | [8] 105% | [9] 108%

COc1cc(CN)ccc1O
inactive: [1] 111% | [2] 91.8% | [3] 94.9% | [5] 100% | [6] 102% | [7]; 10 µM unless noted 90.1% | [8] 89.8% | [9] 117%

CC(C)=NNc1ccc([N+](=O)[O-])cc1[N+](=O)[O-]
inactive: [1] 62.3% | [2] 91.8% | [3] 98.3% | [4] 92.9% | [5] 87.3% | [6] 102% | [7]; 10 µM unless noted 65.1% | [8] 77.6% | [9] 111%

FC(F)(F)c1ccc2c(c1)N(CCCN1CCN(C3CC3)CC1)c1ccccc1S2
inactive: [1] 68.7% | [2] 36.1% | [3] 43% | [4] 25.8% | [5] 48.5% | [6] 81% | [7]; 10 µM unless noted 54% | [8] 37.6% | [9] 93.8%

COc1ccc(C2(O)CCCCC2)cc1
inactive: [1] 112% | [2] 106% | [3] 102% | [4] 100% | [5] 89.7% | [6] 98.6% | [7]; 10 µM unless noted 94.7% | [8] 96.1% | [9] 120%

O=C1Cc2ccccc2C(=O)O1
inactive: [1] 110% | [2] 109% | [3] 103% | [4] 104% | [5] 85.1% | [6] 105% | [8] 102% | [9] 106%

O=C(c1ccccc1)C1CCC1
inactive: [1] 99.7% | [2] 85.4% | [3] 103% | [5] 90.4% | [6] 107% | [7]; 10 µM unless noted 94% | [8] 106%

C1CNC(C2=NCCN2)=N1
inactive: [1] 108% | [2] 102% | [3] 112% | [4] 102% | [5] 98.8% | [6] 101% | [7]; 10 µM unless noted 104% | [8] 98% | [9] 109%

CCOc1ccc(/C=C/C(=O)c2ccccc2)cc1
inactive: [1] 92.4% | [2] 96.1% | [3] 92.2% | [4] 86.7% | [5] 73.7% | [6] 99.6% | [7]; 10 µM unless noted 88.9% | [8] 93.5% | [9] 100%

C[N+](C)=c1ccc2nc3c(cc(Nc4ccccc4)c4ccccc43)oc-2c1
inactive: [1] 56.7% | [2] 52.2% | [3] 57.2% | [5] 47.3% | [6] 46.3% | [7]; 10 µM unless noted 44.8% | [8] 30.4% | [9] 23.5%

NC(=S)CN1CCOCC1
inactive: [1] 107% | [2] 100% | [3] 104% | [5] 91.9% | [6] 106% | [7]; 10 µM unless noted 99% | [9] 106%

C#CCSc1nnnn1-c1ccc(Br)c(C)c1
inactive: [1] 95.4% | [2] 89.7% | [3] 86.4% | [4] 81.8% | [5] 99.7% | [6] 88.3% | [7]; 10 µM unless noted 65.6% | [9] 124%

C#Cc1cccc(NC(=O)c2ccc(Cl)cc2Cl)c1
inactive: [1] 87.6% | [2] 100% | [3] 97.3% | [4] 91.3% | [5] 82.6% | [6] 91.1% | [8] 98.5% | [9] 102%

COc1ccc(NC(=O)CCl)cc1
inactive: [1] 72.3% | [2] 67.3% | [3] 104% | [5] 74.6% | [6] 65.3% | [7]; 10 µM unless noted 83.1% | [9] 97.2%
active: [4] 6.32%

CCOC(=O)C1OC1c1ccccc1 (stereo not drawn)
inactive: [1] 103% | [2] 112% | [3] 103% | [4] 98.7% | [5] 98.8% | [6] 99.6% | [7]; 10 µM unless noted 101% | [8] 101% | [9] 110%

CC(=O)c1sc2c(c1OC(=O)c1ccc(Cl)cc1Cl)c(=O)n(-c1ccccc1)c(=S)n2-c1ccccc1
inactive: [3] 16.3% | [6] 42.7% | [7]; 10 µM 29.4%
active: [1] 3.9% | [2] -23.9% | [5] -29.7% | [7]; 100 µM -11.6% and -45.7% | [8] -18.9%

Cc1cc(=O)cc(C)n1-c1ccccc1
inactive: [1] 104% | [2] 101% | [3] 99.8% | [4] 101% | [5] 93.6% | [6] 106% | [7]; 10 µM unless noted 99% | [8] 98.9% | [9] 104%

Cc1cc(N2CCC(N3CCCC3)CC2)nc(/N=C(\N)Nc2ccc(Cl)c(Cl)c2)n1
inactive: [3] 90.7% | [5] 82.6%
active: [1] -12.7% | [2] -44.6% | [4] -71.8% | [6] -94% | [7]; 10 µM unless noted -82.9% | [8] -90.8% | [9] -75%

N=c1c(C(=O)OCc2ccccc2)ncc(CCl)n1O
inactive: [1] 99.7% | [10] 83.6% | [3] 95.6% | [4] 71.4% | [5] 95.9% | [6] 96.9% | [7]; 10 µM unless noted 91.1% | [8] 42.2% | [9] 98.1%

CC1Cc2ccccc2O1 (stereo not drawn)
inactive: [1] 99.1% | [10] 105% | [3] 117% | [4] 111% | [5] 106% | [6] 108% | [7]; 10 µM unless noted 122% | [8] 97.4% | [9] 114%

CC1(C)Nc2cccc3c(N=Nc4ccc(N=Nc5ccccc5)c5ccccc45)ccc(c23)N1
inactive: [1] 77.5% | [10] 73% | [3] 124% | [4] 110% | [5] 89.6% | [6] 92.9% | [7]; 10 µM unless noted 79.2% | [8] 77.6% | [9] 116%

CCC(=O)Oc1ccc(OC)cc1
inactive: [1] 105% | [10] 90.7% | [3] 104% | [4] 98.3% | [5] 110% | [6] 107% | [7]; 10 µM unless noted 99.8% | [8] 105% | [9] 112%

Cc1cc(N)c(S(=O)(=O)O)c(N)c1
inactive: [1] 105% | [10] 98.8% | [3] 90.7% | [4] 98.7% | [5] 85.4% | [6] 104% | [7]; 10 µM unless noted 92.4% | [8] 94% | [9] 104%

O=c1cc(-c2ccccc2)oc2c1ccc1ccccc12
inactive: [1] 97.7% | [10] 71.4% | [3] 75.5% | [4] 83.8% | [5] 84% | [6] 79.6% | [7]; 10 µM unless noted 85.6% | [8] 89.3% | [9] 99.3%

C/C(O)=C(\C=N\C(N)=S)C(=O)Nc1ccccc1
inactive: [1] 110% | [10] 88.1% | [3] 100% | [4] 97.4% | [5] 93.5% | [6] 97.6% | [7]; 10 µM unless noted 96.8% | [8] 96.7% | [9] 116%

Cc1cc(NC(=O)CSCC(=O)O)no1
inactive: [1] 96.7% | [2] 98.5% | [5] 98.6% | [6] 101% | [7]; 10 µM unless noted 94.7% | [8] 103% | [9] 108%

CC(=O)c1ccc(C)c(N)c1
inactive: [1] 100% | [10] 97.6% | [3] 99% | [4] 98.4% | [5] 92.8% | [6] 110% | [7]; 10 µM unless noted 99.9% | [8] 76.8% | [9] 105%
